L major viab: inhibitors of Leishmania major promastigote growth. 200,000 compounds, 9% hits. inhibition, % at 10 µM. AID 1063. Leishmania major promastigotes, resazurin fluorescence viability; in the data active = inhibition above about 50%;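 note: promastigotes grown with compound for 44 hours at 28 °C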
Ins promoter up: MIN6 insulin promoter up-regulation. MIN6 insulin promoter-GFP reporter, high-content imaging; active compounds read high. z-score at 5 µM. 190,000 compounds, 0.3% hits. AID 1625;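 active = z-score above 3 at 5 µM with at least 500 cells counted in the well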
WT yeast gro inh: growth inhibition of WT yeast, mitochondrial fusion screen; mitochondrial fusion phenotypic screen, WT strain; inhibition, % at 10 µM; 190,000 compounds, 2.1% hits; in the data active = inhibition above about 58%; tested in S. cerevisiae
KCC2 mod: KCC2 (human) Cl- transport modulation. B-score of Tl+ flux slope (higher = more flux/activation; lower = inhibition) at 10 µM. Q9H2X9. KCC2 cells, thallium flux FluoZin-2 fluorescence. 190,000 compounds, 2.2% hits;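 active = thallium flux slope and its plate-corrected score both differing from the plate sample mean at a set confidence after two filtering rounds, in either direction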;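 note: slope of fluorescence scaled to starting intensity during 10 to 20 s after thallium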
Target sequence (Q9H2X9 whole entry, looked up): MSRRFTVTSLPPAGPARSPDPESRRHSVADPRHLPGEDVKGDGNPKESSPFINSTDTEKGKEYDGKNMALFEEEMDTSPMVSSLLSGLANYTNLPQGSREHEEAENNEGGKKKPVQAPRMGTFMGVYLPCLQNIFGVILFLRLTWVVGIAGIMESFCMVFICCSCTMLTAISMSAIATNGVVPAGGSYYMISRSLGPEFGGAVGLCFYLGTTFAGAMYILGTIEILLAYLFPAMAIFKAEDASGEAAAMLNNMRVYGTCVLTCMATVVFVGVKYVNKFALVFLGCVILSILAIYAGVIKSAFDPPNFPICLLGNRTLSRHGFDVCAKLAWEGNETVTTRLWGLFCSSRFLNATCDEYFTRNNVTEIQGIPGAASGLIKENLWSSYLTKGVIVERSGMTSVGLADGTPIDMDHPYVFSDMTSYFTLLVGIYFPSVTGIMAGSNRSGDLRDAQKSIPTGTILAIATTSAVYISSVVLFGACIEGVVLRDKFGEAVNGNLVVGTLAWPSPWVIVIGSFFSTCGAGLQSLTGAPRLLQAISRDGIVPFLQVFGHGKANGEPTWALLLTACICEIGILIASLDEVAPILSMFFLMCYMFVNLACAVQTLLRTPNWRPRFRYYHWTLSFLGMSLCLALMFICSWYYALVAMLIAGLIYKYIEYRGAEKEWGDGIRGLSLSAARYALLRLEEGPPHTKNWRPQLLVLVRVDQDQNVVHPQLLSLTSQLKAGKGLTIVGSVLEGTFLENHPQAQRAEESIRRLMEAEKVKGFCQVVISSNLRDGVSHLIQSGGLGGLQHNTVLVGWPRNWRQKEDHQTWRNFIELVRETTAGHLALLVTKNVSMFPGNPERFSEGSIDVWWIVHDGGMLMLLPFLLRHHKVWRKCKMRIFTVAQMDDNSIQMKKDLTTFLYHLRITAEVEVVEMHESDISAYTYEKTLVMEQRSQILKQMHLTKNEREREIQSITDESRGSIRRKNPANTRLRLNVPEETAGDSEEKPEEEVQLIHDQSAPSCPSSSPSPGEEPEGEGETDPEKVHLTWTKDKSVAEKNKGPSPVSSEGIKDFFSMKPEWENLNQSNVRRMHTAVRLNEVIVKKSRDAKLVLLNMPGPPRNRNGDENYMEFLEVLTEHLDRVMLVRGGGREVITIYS
Insulin prom inh: TRM-6 insulin promoter activity inhibition. TRM-6 cells (human fetal islet line), insulin promoter-eGFP reporter, imaging; reporter expression induced with tamoxifen. inhibition, % at 2 µM. 130,000 compounds, 0.9% hits;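 active = inhibition above the mean plus 3 SD, with well images judged a real hit on visual review, cut at about 60% in these data, passing the limit was not always enough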
ROMK primary: human ROMK K+ channel modulation, primary screen | 130,000 compounds, 2% hits | Tet-inducible ROMK, thallium flux fluorescence; actives lie on both sides | B-score at 10 µM | AID 1918;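 active = signal ratio slope over the read window, or its plate-corrected B-score, at least 3 SD from the plate mean, either direction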;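 note: B-score of the F/F0 ratio slope over 7 to 12 s after thallium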
Numbers stand for hits; i = inactive; ? = inconclusive; nt = no result given. Only some compounds are listed: those with a hit (about 12% of all), similar ones and a draw of the others.

SMILES	L major viab	Ins promoter up	WT yeast gro inh	KCC2 mod	Insulin prom inh	ROMK primary
Cc1nnc(SCc2nc3ccccc3s2)n1-c1ccccc1	i	i	i	i	i	i
Cc1cc(C)c(S(=O)(=O)c2cccc(Cl)c2)c(Cl)n1	i	i	i	i	i	i
C=CCn1c(SCC(=O)N(CC)C2CCS(=O)(=O)C2)nc2ccccc2c1=O (stereo not given)	nt	i	nt	i	nt	nt
C/C(N)=C(/C#N)C(=O)CSc1nc2ccccc2c(=O)n1CCCOC(C)C	90	i	i	i	i	i
CCC(=O)N1CCCc2cc(S(=O)(=O)N3CCC(N4CCCCC4)CC3)ccc21	i	i	i	i	nt	nt
Cc1cc2c(c(=O)n1CCN(C)C)C(c1ccc(Cl)cc1)C(C#N)=C(N)O2 (stereo not given)	i	i	i	i	i	nt
c1ccc(-c2ccccc2OCCOCCN2CCc3ccccc3C2)cc1	77	i	i	i	i	i
O=C(c1cccc(-c2ccc(O)cc2)c1)N1CCN(c2ccc(F)cc2)CC1	i	i	i	i	68	i
CN(C)CCCN(C(=O)COc1ccc(Cl)cc1)c1nc2ccc(F)cc2s1	i	nt	60.7	i	i	i
Cc1ccc(S(=O)(=O)N(CC(=O)O)Cc2ccccc2F)cc1	i	i	i	i	i	i
O=C(CSc1nnc(-c2cccnc2)n1-c1ccc(F)cc1)NCc1ccc2c(c1)OCO2	i	i	i	i	i	nt
O=C1CCc2cc(OCCCCc3nnnn3C3CCCCC3)ccc2N1	i	i	i	i	i	nt
O=C(NCc1ccc(Cl)cc1)C(=O)NCC(c1cccnc1)N1CCN(c2ccc(F)cc2)CC1 (stereo not given)	94	i	i	i	i	i
O=C(Nc1cnn(Cc2ccc(F)cc2)c1)c1noc2c1CCCC2	100	i	i	i	nt	i
Cn1cc(C=O)c2cc(S(=O)(=O)N3CCOCC3)ccc21	i	i	i	i	i	i
COc1cc(C(=O)NCc2nnc(SCC(=O)N3CCCc4ccccc43)o2)cc(OC)c1OC	i	i	i	i	i	i
CN(Cc1ccccc1)C(=O)c1ccccc1C(=O)O	i	i	i	i	nt	i
COc1ccc(NC(=O)c2oc3ccccc3c2NC(=O)COc2ccccc2OC)c(OC)c1	i	i	64	nt	i	i
O=C(/C=C/c1cccs1)c1cc(Br)ccc1OC(=O)N1CCOCC1	72	i	i	i	i	i
CS(=O)(=O)N(CC(=O)Nc1ccc(S(=O)(=O)N2CCOCC2)cc1)c1ccccc1Cl	i	i	i	nt	nt	nt
CCOC(=O)c1ccc(NC(=O)CSc2nnc(Cn3c(=O)sc4ccccc43)n2C)cc1	i	nt	i	i	i	nt
O=C(Cc1nc(-c2ccc([N+](=O)[O-])cc2)cs1)Nc1ccccc1	i	8.58	i	nt	i	nt
COc1nc(-c2ccccc2)cc(-c2ccc(OC)c(OC)c2)n1	61	i	i	i	i	i
CCOC(=O)N1CCC2(CC1)C(C#N)=C(N)OC1=C2C(=O)CC(C)(C)C1	i	i	i	i	i	nt
N#CC(c1ccccc1F)(c1ncc(C(F)(F)F)cc1Cl)N1CCOCC1 (stereo not given)	i	nt	i	nt	i	nt
SMILES	L major viab	Ins promoter up	WT yeast gro inh	KCC2 mod	Insulin prom inh	ROMK primary
CC1=C(C(=O)c2ccccc2)C(c2cn(-c3ccccc3)nc2-c2ccc(Cl)cc2)NC(=S)N1 (stereo not given)	100	i	i	i	i	nt
O=C(CCSc1ccc(Cl)cc1)NC1CCCCC1	i	i	i	nt	i	nt
CCCCCCCn1c2c(c(=N)c3c1CCC3)CCCC2	100	?	i	i	i	i
O=C(CSc1nnnn1-c1cccnc1)Nc1ccc(OCc2ccccc2)cc1	i	i	i	i	i	i
O=[N+]([O-])c1nn(-c2ccc3c(c2)OCCO3)n(O)c1=NC1CCCCC1	70	i	i	nt	nt	i
Fc1ccc(CSc2ccc3nnc(-c4cccnc4)n3n2)cc1	66	i	i	i	nt	i
N#Cc1c[nH]n2c(=O)c3c(nc12)CCCC3	i	nt	i	nt	i	nt
COc1ccc(CCNS(=O)(=O)c2c(N)n(C)c(=O)n(C)c2=O)cc1OC	i	i	i	i	i	nt
Cc1cc(N2C(=O)C(O)=C(C(=O)c3ccco3)C2c2cccnc2)no1 (stereo not given)	i	i	i	nt	nt	nt
COc1ccc(C2CC(=O)c3cnc(NC(=O)c4ccccc4OC)nc3C2)c(OC)c1 (stereo not given)	86	nt	i	i	i	nt
CC1(C)Cc2c(sc3ncnc(N)c23)CO1	i	i	i	nt	83	i
Cc1ccc(C(C(=O)NC2CCCCC2)N(Cc2ccco2)C(=O)Cn2cnc3ccccc32)cc1 (stereo not given)	60	i	i	i	i	-3.3
CCCOc1ccc(C(=O)NC(=S)Nc2nc3ccc(C)cc3s2)cc1	i	i	i	i	nt	i
COc1ccc(-n2c(CCc3ccccc3)nnc2SCC(=O)c2ccc(Cl)cc2)cc1	i	i	i	i	nt	nt
CC(C)CNC(=S)N1CCN(Cc2ccc3c(c2)OCO3)CC1	i	i	i	nt	i	i
FC(F)(F)c1ccccc1C1C2=C(Nc3ncnn31)c1ccccc1CCC2 (stereo not given)	96	i	i	i	i	i
COc1cc([C@H]2[C@@H]3CCCC[C@]3(O)CCN2CC(=O)Nc2ccc(C)cc2C)ccc1O	65.4	i	i	nt	i	i
CCOC(=O)c1c2c(n(C)c1COC)C(=O)C(=O)c1ccc(Br)cc1-2	100	nt	nt	i	i	i
CCCCCCn1c2c(c(=N)c3c1CCC3)CCC2	100	?	i	nt	i	nt
CCN(CC)S(=O)(=O)c1cccc(C(=O)Nc2ccc(C#N)cc2)c1	i	i	i	i	nt	i
Clc1ccc(OCCOCCN2CCc3ccccc3C2)c(Cl)c1	88	i	70	i	nt	nt
O=C(CSc1nc2c(cnn2-c2ccccc2)c(=O)[nH]1)N1N=C(c2cccs2)CC1c1ccc(F)cc1 (stereo not given)	69	i	i	i	i	i
CCOC(=O)c1cnc2c(cnn2C)c1NCCC#N	i	i	i	nt	i	nt
CCOC(=O)CNS(=O)(=O)c1cc(-c2nn(C)c(=O)c3ccccc23)ccc1C	i	nt	70	i	nt	i
CCOc1nc(C#N)nc(N2CCCCC2)n1	i	i	i	i	nt	nt
Fc1ccc(-n2c(Cc3ccccc3)nnc2SCc2nc(-c3cccs3)no2)cc1	99.0	i	i	i	i	nt
Cc1ccc(COc2cccc3c2CCN(Cc2ccc(F)cc2)C3=O)cc1	i	i	i	i	nt	nt
CCOP(=O)(c1ccccc1)c1nc(-c2ccccc2Cl)oc1N1CCCCC1 (stereo not given)	i	nt	66.4	i	i	i
CC(C)C(OC(=O)c1cc2c(s1)CCCCC2)C(=O)NC(N)=O (stereo not given)	i	i	i	i	nt	nt
COc1ccc(C2CC(c3cccs3)=NN2C(=O)c2ccc(Br)o2)cc1 (stereo not given)	i	i	64	i	i	i

High-throughput results as filed in PubChem.
